For 10 molecules, growth inhibition results are on record in PubChem BioAssay (NCI).

This is part of a sample that, as a whole, favours compounds with a hit. Of some 79,000 tested, about 15% had one in any assay. The source made the active and inactive calls. No stated cut-off is given here; in the data, active means growth inhibition above about 70%; inactive means the rest.

Assay [1] can be described thus: NCI Yeast Anticancer Drug Screen. Data for the rad50 strain (AID 155).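 Further: 0% = growth of vehicle-only cultures of the same strain.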 Particulars: S. cerevisiae rad50 strain growth inhibition, stronger effect = higher value. In outline: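 Genetically altered yeast (DNA repair pathway); compound treatment; growth inhibition vs vehicle ctrl.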
The nature of assay [2]: NCI Yeast Anticancer Drug Screen. Data for the mec2-1 strain (AID 157). Conditions: S. cerevisiae mec2-1 strain, stronger effect = higher value. In outline: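 Growth inhibition is read against vehicle-treated controls after compound exposure of the mec2-1 yeast strain, which is defective in DNA damage repair or cell cycle control.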
Assay [3] in a line: NCI Yeast Anticancer Drug Screen. Data for the sgs1 mgt1 strain (AID 161).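 Further: 0% = growth of cultures given vehicle only.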 Conditions: S. cerevisiae sgs1 mgt1 strain, stronger effect = higher value. In outline: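 Growth of a repair-deficient yeast mutant was monitored after compound treatment and expressed as inhibition relative to vehicle-treated cultures.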
A short description of assay [4]: NCI Yeast Anticancer Drug Screen. Data for the cln2 rad14 strain (AID 165).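 Further: 0% = growth equal to vehicle treated cultures.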 Particulars: S. cerevisiae cln2 rad14 strain, stronger effect = higher value. In outline: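 Growth inhibition, relative to vehicle-treated controls, is the read-out. The test organism is a yeast strain with defined genetic alterations, cln2 rad14.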
Assay [5] is described as follows: NCI Yeast Anticancer Drug Screen. Data for the bub3 strain (AID 167). Conditions: S. cerevisiae bub3 mutant strain, stronger effect = higher value. In outline:
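Yeast carrying a defined mutation is treated with each compound, and growth is compared with that of vehicle-exposed cells to give inhibition.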

Assay [6] can be described thus: NCI Yeast Anticancer Drug Screen. Data for the mlh1 rad18 strain (AID 175). Conditions: S. cerevisiae mlh1 rad18 strain growth inhibition, stronger effect = higher value. The method in brief: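 Cells of a genetically altered yeast strain, deficient in DNA damage repair, were treated with compound. Their growth was then compared with that of vehicle-treated cultures to give inhibition.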

Setting [7] is: at 5.0 µM (retest, dose inferred, filed as 0.5).
[8] abbreviates: at 50.0 µM (retest, dose inferred, filed as 5.0).

For the molecule `CC1CC[N-]CC1.CC1CC[N-]CC1.CC1CC[N-]CC1.CC1CC[N-]CC1.CS(C)=O.CS(C)=O.[Cl-].[Cl-].[Cl-].[Cl-].[Pt+4].[Rh+3]`, the growth inhibition in assay [1] (setting [7]) is 65% (inactive); in assay [1] (setting [8]), 96% (active); in assay [1] (at 50.0 µM) it was 95.5% (active); in assay [2] (setting [7]), 58% (inactive); in assay [2] (setting [8]), 98% (active); in assay [2] (at 50.0 µM), 96.8% (active). The growth inhibition was 66% (inactive) in assay [3] (setting [7]); 98% (active) in assay [3] (setting [8]); 96.3% (active) in assay [3] (at 50.0 µM); 44% (inactive) in assay [4] (setting [7]); 97% (active) in assay [4] (setting [8]); 89.3% (active) in assay [4] (at 50.0 µM). The growth inhibition in assay [5] (setting [7]) is 52% (inactive); in assay [5] (setting [8]), 96% (active); in assay [5] (at 50.0 µM), 97.9% (active); in assay [6] (setting [7]), 69% (inactive); in assay [6] (setting [8]) it was 97% (active); in assay [6] (at 50.0 µM) it was 97% (active).

Consider `C[n+]1c(-c2cccc(OCCOCCOc3cccc(-c4c5cc(N)ccc5c5ccc(N)cc5[n+]4C)c3)c2)c2cc(N)ccc2c2ccc(N)cc21`, for which the growth inhibition in assay [1] (setting [7]) is 36% (inactive); in assay [1] (setting [8]), 96% (active); in assay [1] (at 50.0 µM), 85.5% (active); in assay [2] (setting [7]), 6% (inactive); in assay [2] (setting [8]), 95% (active); in assay [2] (at 50.0 µM), 82.7% (active). The growth inhibition in assay [3] (setting [7]) is 25% (inactive); in assay [3] (setting [8]) it was 97% (active); in assay [3] (at 50.0 µM), 81.3% (active); in assay [4] (setting [7]), 10% (inactive); in assay [4] (setting [8]), 59% (inactive); in assay [4] (at 50.0 µM), 62.9% (inactive). The growth inhibition in assay [5] (setting [7]) was 22% (inactive); in assay [5] (setting [8]), 94% (active); in assay [5] (at 50.0 µM), 78.8% (active); in assay [6] (setting [7]), 35% (inactive); in assay [6] (setting [8]) it was 95% (active); in assay [6] (at 50.0 µM), 86.5% (active).

In the case of `COc1ccc(C(=O)C(CCC(=O)/C=C/c2ccccc2)S(C)(=O)=O)cc1` (stereo not given), the growth inhibition in assay [1] (setting [7]) is 8% (inactive); in assay [1] (setting [8]) it was 10% (inactive); in assay [1] (at 50.0 µM), 9.25% (inactive); in assay [2] (setting [7]) it was -12% (inactive); in assay [2] (setting [8]), 15% (inactive); in assay [2] (at 50.0 µM) it was 3.5% (inactive). In addition, the growth inhibition in assay [3] (setting [7]) was 5% (inactive); in assay [3] (setting [8]), 13% (inactive); in assay [3] (at 50.0 µM) it was 17.2% (inactive); in assay [4] (setting [7]), 2% (inactive); in assay [4] (setting [8]), -8% (inactive); in assay [4] (at 50.0 µM), 39.9% (inactive). Moreover, the growth inhibition was -7% (inactive) in assay [5] (setting [7]); 6% (inactive) in assay [5] (setting [8]); 0.7% (inactive) in assay [5] (at 50.0 µM); 0% (inactive) in assay [6] (setting [7]); -5% (inactive) in assay [6] (setting [8]); 2.4% (inactive) in assay [6] (at 50.0 µM).

Regarding `Cc1cccc(Nc2c3c(nc4ccccc24)CCCCC3)c1`, the growth inhibition was 0% (inactive) in assay [1] (setting [7]); 89% (active) in assay [1] (setting [8]); 90% (active) in assay [1] (at 50.0 µM); -2% (inactive) in assay [2] (setting [7]); 79% (active) in assay [2] (setting [8]); 28.1% (inactive) in assay [2] (at 50.0 µM). The growth inhibition is -2% (inactive) in assay [3] (setting [7]); 85% (active) in assay [3] (setting [8]); 86.8% (active) in assay [3] (at 50.0 µM); -3% (inactive) in assay [4] (setting [7]); 53% (inactive) in assay [4] (setting [8]); 66.9% (inactive) in assay [4] (at 50.0 µM). In addition, the growth inhibition was -1% (inactive) in assay [5] (setting [7]); 92% (active) in assay [5] (setting [8]); 27.1% (inactive) in assay [5] (at 50.0 µM); -5% (inactive) in assay [6] (setting [7]); 83% (active) in assay [6] (setting [8]); 93.2% (active) in assay [6] (at 50.0 µM).

Turning to `COC(=O)C([NH-])c1ccccc1.COC(=O)C([NH-])c1ccccc1.[Cl][Pt+2][Cl]` (stereo not given), the growth inhibition was 16% (inactive) in assay [1] (setting [7]); 81% (active) in assay [1] (setting [8]); 69% (inactive) in assay [1] (at 50.0 µM); 11% (inactive) in assay [2] (setting [7]); 37% (inactive) in assay [2] (setting [8]); 46.9% (inactive) in assay [2] (at 50.0 µM). Further, the growth inhibition in assay [3] (setting [7]) is 39% (inactive); in assay [3] (setting [8]) it was 76% (active); in assay [3] (at 50.0 µM), 76.3% (active); in assay [4] (setting [7]), 0% (inactive); in assay [4] (setting [8]), 43% (inactive); in assay [4] (at 50.0 µM) it was 58% (inactive). The growth inhibition is 5% (inactive) in assay [5] (setting [7]); 27% (inactive) in assay [5] (setting [8]); 30.2% (inactive) in assay [5] (at 50.0 µM); 21% (inactive) in assay [6] (setting [7]); 60% (inactive) in assay [6] (setting [8]); 76.7% (active) in assay [6] (at 50.0 µM).

Regarding `Cc1ccc(C)c(N2C(=O)C(=O)C(c3nc4ccccc4o3)C(=O)C2=O)c1`, the growth inhibition in assay [1] (setting [7]) was 38% (inactive); in assay [1] (setting [8]), 98% (active); in assay [1] (at 50.0 µM) it was 99% (active); in assay [2] (setting [7]), 18% (inactive); in assay [2] (setting [8]), 99% (active); in assay [2] (at 50.0 µM), 99.3% (active). The growth inhibition in assay [3] (setting [7]) was 30% (inactive); in assay [3] (setting [8]) it was 98% (active); in assay [3] (at 50.0 µM), 96.3% (active); in assay [4] (setting [7]) it was 30% (inactive); in assay [4] (setting [8]), 99% (active); in assay [4] (at 50.0 µM), 99% (active). In addition, the growth inhibition in assay [5] (setting [7]) was 13% (inactive); in assay [5] (setting [8]) it was 98% (active); in assay [5] (at 50.0 µM), 99.3% (active); in assay [6] (setting [7]), 15% (inactive); in assay [6] (setting [8]), 98% (active); in assay [6] (at 50.0 µM) it was 98.8% (active).

With `Clc1ccc2oc(N3CCCCC3)nc2c1`, the growth inhibition in assay [1] (setting [7]) was 4% (inactive); in assay [1] (setting [8]), 7% (inactive); in assay [1] (at 50.0 µM) it was 98.8% (active); in assay [2] (setting [7]), -3% (inactive); in assay [2] (setting [8]) it was -3% (inactive); in assay [2] (at 50.0 µM) it was 99.2% (active). The growth inhibition in assay [3] (setting [7]) was 2% (inactive); in assay [3] (setting [8]) it was 6% (inactive); in assay [3] (at 50.0 µM) it was 99% (active); in assay [4] (setting [7]), 2% (inactive); in assay [4] (setting [8]), 6% (inactive); in assay [4] (at 50.0 µM), 98.2% (active). Besides, the growth inhibition in assay [5] (setting [7]) was 8% (inactive); in assay [5] (setting [8]) it was 15% (inactive); in assay [5] (at 50.0 µM) it was 99.2% (active); in assay [6] (setting [7]), 4% (inactive); in assay [6] (setting [8]) it was 11% (inactive); in assay [6] (at 50.0 µM), 98.7% (active).

For `Oc1c(Cl)cc(Br)cc1Cl`, the growth inhibition in assay [1] (setting [7]) is 44% (inactive); in assay [1] (setting [8]), 95% (active); in assay [1] (at 50.0 µM), 84.7% (active); in assay [2] (setting [7]), 19% (inactive); in assay [2] (setting [8]), 99% (active); in assay [2] (at 50.0 µM), 92.9% (active). The growth inhibition in assay [3] (setting [7]) is 11% (inactive); in assay [3] (setting [8]), 93% (active); in assay [3] (at 50.0 µM), 96.5% (active); in assay [4] (setting [7]), 3% (inactive); in assay [4] (setting [8]) it was 99% (active); in assay [4] (at 50.0 µM), 78.5% (active). In addition, the growth inhibition in assay [5] (setting [7]) was 13% (inactive); in assay [5] (setting [8]) it was 99% (active); in assay [5] (at 50.0 µM), 89.3% (active); in assay [6] (setting [7]), 12% (inactive); in assay [6] (setting [8]) it was 97% (active); in assay [6] (at 50.0 µM), 91.8% (active).

Regarding `Oc1c(Br)c(Br)c(O)c(Br)c1Br`, the growth inhibition in assay [1] (setting [7]) is 12% (inactive); in assay [1] (setting [8]), 50% (inactive); in assay [1] (at 50.0 µM), 98.9% (active); in assay [2] (setting [7]), 7% (inactive); in assay [2] (setting [8]), 33% (inactive); in assay [2] (at 50.0 µM), 99.2% (active). Also, the growth inhibition in assay [3] (setting [7]) was 7% (inactive); in assay [3] (setting [8]), 58% (inactive); in assay [3] (at 50.0 µM), 94.5% (active); in assay [4] (setting [7]), 5% (inactive); in assay [4] (setting [8]), 13% (inactive); in assay [4] (at 50.0 µM) it was 37.5% (inactive). For the same molecule, the growth inhibition is 8% (inactive) in assay [5] (setting [7]); 42% (inactive) in assay [5] (setting [8]); 97.8% (active) in assay [5] (at 50.0 µM); 10% (inactive) in assay [6] (setting [7]); 35% (inactive) in assay [6] (setting [8]); 98% (active) in assay [6] (at 50.0 µM).

As to `C/C=C1\SC(=S)NC1=O`, the growth inhibition in assay [1] (setting [7]) was 25% (inactive); in assay [1] (setting [8]) it was 99% (active); in assay [1] (at 50.0 µM), 98.8% (active); in assay [2] (setting [7]) it was 11% (inactive); in assay [2] (setting [8]) it was 99% (active); in assay [2] (at 50.0 µM), 98.8% (active). Besides, the growth inhibition was 22% (inactive) in assay [3] (setting [7]); 98% (active) in assay [3] (setting [8]); 99.2% (active) in assay [3] (at 50.0 µM); 6% (inactive) in assay [4] (setting [7]); 98% (active) in assay [4] (setting [8]); 95.9% (active) in assay [4] (at 50.0 µM). The growth inhibition in assay [5] (setting [7]) was 9% (inactive); in assay [5] (setting [8]), 98% (active); in assay [5] (at 50.0 µM) it was 98% (active); in assay [6] (setting [7]), 36% (inactive); in assay [6] (setting [8]), 99% (active); in assay [6] (at 50.0 µM), 99.3% (active).
